Results reported in the supplement of paper PMC12350171.
Structures can show the parent of a compound that is named as a salt.

How the values were obtained:
Settings in all cases: 20 µM
[1] = test system: Salmonella enterica typhimurium; experiment: growth AUC normalised to DMSO control (fraction of control); higher = less growth inhibition, active = hit call of the paper
Procedure, shortened: (§1)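 After two anaerobic passages, pathogens were added at a starting OD578 of 0.01 to pre-reduced mGAM plates holding compound at 20 μM with 1% DMSO; hemin and NAD were supplemented for Haemophilus parainfluenzae. Sealed with breathable membranes, plates were read at OD578 hourly for 24 h, in three biological replicates. The trapezoidal rule, applied up to the exponential-to-stationary transition, gave the growth-curve AUC, which was normalised to DMSO controls on the same plate.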

Shigella flexneri = experiment: as above
Procedure, shortened: as §1

Vibrio cholerae = experiment: as above
Procedure, shortened: as §1

[2] = test system: Yersinia pseudotuberculosis; experiment: as above
Procedure, shortened: as §1

P. vulgatus RND KO = experiment: growth AUC normalised to DMSO control (median) (fraction of control); higher = less growth inhibition, active = hit call of the paper
Procedure, shortened: (§2)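 In 96-well plates of mGAM seeded at OD578 0.01, strains that had been passaged twice overnight without oxygen were exposed to approved-drug library compounds at 20 μM with 1% DMSO. Hourly OD578 readings were taken for 24 h in an anaerobic incubator. The trapezoidal-rule area under the curve, with curves truncated at entry into stationary phase, was expressed relative to same-plate vehicle wells as the median of three biological replicates.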

P. vulgatus WT = experiment: as above
Procedure, shortened: as §2

[3] = test system: S. enterica typhimurium WT; experiment: as above
Procedure, shortened: as §2

[4] = test system: S. enterica typhimurium tolC KO; experiment: as above
Procedure, shortened: as §2

Measured: growth AUC normalised to DMSO control
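Wherever growth AUC normalised to DMSO control (median) is given: active when median AUC fell below 0.1.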

CC1c2cccc(O)c2C(O)=C2C(=O)C3(O)C(O)=C(C(N)=O)C(=O)C(N(C)C)C3C(O)C21 (stereo not drawn) [Doxycycline hydrochloride]
active: [1] 0.00452 | Shigella flexneri 0.00494 | Vibrio cholerae 0.018 | [2] 0.0395 | P. vulgatus RND KO 0.012 | P. vulgatus WT 0.00631 | [3] 0.00375 | [4] 0.00276

O=C1OCCN1/N=C/c1ccc([N+](=O)[O-])o1 [Furazolidone]
active: [1] 0.391 | Shigella flexneri 0.0191 | Vibrio cholerae 0.0449 | [2] 0.842 | P. vulgatus RND KO 0.0122 | P. vulgatus WT 0.00859
inactive: [3] 0.459 | [4] 0.609

CN1CCOC(c2ccccc2)c2ccccc2C1 (stereo not drawn) [Nefopam hydrochloride]
inactive: [1] 0.987 | Shigella flexneri 0.993 | Vibrio cholerae 0.983 | [2] 1 | P. vulgatus RND KO 0.992 | P. vulgatus WT 0.982 | [3] 1 | [4] 0.988

CCc1ccc(CCOc2ccc(CC3SC(=O)NC3=O)cc2)nc1 (stereo not drawn) [Pioglitazone]
inactive: [1] 0.967 | Shigella flexneri 0.958 | Vibrio cholerae 0.911 | [2] 0.922 | P. vulgatus RND KO 0.994 | P. vulgatus WT 0.992 | [3] 0.996 | [4] 0.993

O=C1NCCN1CCN1CCC(c2cn(-c3ccc(F)cc3)c3ccc(Cl)cc23)CC1 [Sertindole]
inactive: [1] 1.02 | Shigella flexneri 1.04 | Vibrio cholerae 1.02 | [2] 1.01 | P. vulgatus RND KO 0.833 | P. vulgatus WT 0.905 | [3] 1 | [4] 0.949

CN[C@@H]1[C@H](O[C@H]2[C@H](O[C@H]3[C@H](O)[C@@H](O)[C@H](NC(=N)N)[C@@H](O)[C@@H]3NC(=N)N)O[C@@H](C)[C@]2(O)CO)O[C@@H](CO)[C@H](O)[C@H]1O [Dihydrostreptomycin sulfate]
inactive: [1] 0.994 | Shigella flexneri 1.01 | Vibrio cholerae 1.02 | [2] 0.973 | P. vulgatus RND KO 0.999 | P. vulgatus WT 1.02 | [3] 0.992 | [4] 0.989

C[C@]12CC[C@H]3[C@@H](CCC4=CC(=O)CC[C@@]43C)[C@@H]1CC[C@@H]2C(=O)CO [Deoxycorticosterone]
inactive: [1] 1 | Shigella flexneri 1.03 | Vibrio cholerae 1.03 | [2] 1.03 | P. vulgatus RND KO 1.07 | P. vulgatus WT 1.07 | [3] 1 | [4] 0.933

Clc1ccc(CCC(Cn2ccnc2)Sc2c(Cl)cccc2Cl)cc1 (stereo not drawn) [Butoconazole nitrate]
inactive: [1] 1 | Shigella flexneri 1.01 | Vibrio cholerae 0.98 | [2] 0.745 | P. vulgatus RND KO 0.998 | P. vulgatus WT 1 | [3] 1.01 | [4] 0.999

CCCCOc1ccc(C(=O)CCN2CCCCC2)cc1 [Dyclonine hydrochloride]
inactive: [1] 0.985 | Shigella flexneri 0.963 | Vibrio cholerae 0.913 | [2] 0.979 | P. vulgatus RND KO 1 | P. vulgatus WT 1.01 | [3] 0.996 | [4] 0.986

O=C1c2ccccc2C(=O)C1c1ccccc1 [Phenindione]
inactive: [1] 0.982 | Shigella flexneri 0.956 | Vibrio cholerae 0.983 | [2] 0.983 | P. vulgatus RND KO 0.997 | P. vulgatus WT 0.989 | [3] 0.998 | [4] 0.977

CCN(CCCc1ccccc1)CCCc1ccccc1 [Alverine citrate salt]
inactive: [1] 0.985 | Shigella flexneri 0.966 | [2] 0.971 | P. vulgatus RND KO 1.02 | P. vulgatus WT 1.03 | [3] 1 | [4] 0.961
active: Vibrio cholerae 0.841

CCC1NC(=O)c2cc(S(N)(=O)=O)c(Cl)cc2N1 (stereo not drawn) [Quinethazone]
inactive: [1] 1.01 | Shigella flexneri 1.03 | Vibrio cholerae 1.05 | [2] 1.01 | P. vulgatus RND KO 1.06 | P. vulgatus WT 1.12 | [3] 1.01 | [4] 1.01

CCN(CC)CCOC(=O)C(c1ccccc1)c1ccccc1 [Adiphenine hydrochloride]
inactive: [1] 0.974 | Shigella flexneri 0.99 | Vibrio cholerae 1.01 | [2] 1 | P. vulgatus RND KO 1.03 | P. vulgatus WT 1.03 | [3] 0.995 | [4] 1

OCCN1CCN(CCCN2c3ccccc3Sc3ccc(Cl)cc32)CC1 [Perphenazine]
inactive: [1] 0.99 | Shigella flexneri 0.975 | Vibrio cholerae 0.91 | [2] 1.01 | P. vulgatus RND KO 1.01 | P. vulgatus WT 0.989 | [3] 1 | [4] 0.929

N=C(N)NC(=O)Cc1c(Cl)cccc1Cl [Guanfacine hydrochloride]
inactive: [1] 0.983 | Shigella flexneri 0.971 | Vibrio cholerae 1.02 | [2] 0.988 | P. vulgatus RND KO 1.02 | P. vulgatus WT 1.04 | [3] 0.989 | [4] 0.966

O=C(O)Cc1ccccc1Nc1c(Cl)cccc1Cl [Diclofenac sodium]
inactive: [1] 0.975 | Shigella flexneri 0.957 | Vibrio cholerae 0.973 | [2] 0.982 | P. vulgatus RND KO 0.95 | P. vulgatus WT 0.964 | [3] 1 | [4] 0.997

CNS(=O)(=O)Cc1ccc2[nH]cc(CCN(C)C)c2c1 [Sumatriptan succinate]
inactive: [1] 0.996 | Shigella flexneri 0.967 | Vibrio cholerae 0.988 | [2] 1 | P. vulgatus RND KO 1.03 | P. vulgatus WT 1.01 | [3] 1.01 | [4] 1

CC(C)(C)NC[C@H](O)COc1ccccc1C1CCCC1 [Penbutolol sulfate]
inactive: [1] 1.01 | Shigella flexneri 1.02 | Vibrio cholerae 1 | [2] 1.02 | P. vulgatus RND KO 0.994 | P. vulgatus WT 1.01 | [3] 1 | [4] 0.947

CCCC1O[C@@H]2C[C@H]3[C@@H]4CCC5=CC(=O)C=C[C@]5(C)[C@H]4[C@@H](O)C[C@]3(C)[C@]2(C(=O)CO)O1 (stereo partly drawn) [Budesonide]
inactive: [1] 0.978 | Shigella flexneri 0.995 | Vibrio cholerae 0.987 | [2] 0.989 | P. vulgatus RND KO 0.968 | P. vulgatus WT 0.999 | [3] 0.991 | [4] 0.984

C1CCC(C(CC2CCCCN2)C2CCCCC2)CC1 (stereo not drawn) [Perhexiline maleate]
inactive: [1] 0.983 | Shigella flexneri 0.977 | Vibrio cholerae 0.931 | [2] 1.01 | P. vulgatus RND KO 0.915 | P. vulgatus WT 0.954 | [3] 0.994 | [4] 0.945

C[N+]1(C)CCC(OC(=O)C(O)(c2ccccc2)C2CCCC2)C1 (stereo not drawn) [Glycopyrrolate bromide]
inactive: [1] 1.02 | Shigella flexneri 1 | Vibrio cholerae 1.01 | [2] 1.01 | P. vulgatus RND KO 1 | P. vulgatus WT 0.984 | [3] 1 | [4] 0.993

CN1CCCN=C1/C=C/c1cccc(O)c1 [Oxantel pamoate]
inactive: [1] 1.01 | Shigella flexneri 1.02 | Vibrio cholerae 1.05 | [2] 1.02 | P. vulgatus RND KO 1.01 | P. vulgatus WT 0.992 | [3] 1.01 | [4] 1.01

CCOC(=O)C1=C(C)NC(C)=C(C(=O)OC)C1c1cccc(Cl)c1Cl (stereo not drawn) [Felodipine]
inactive: [1] 0.987 | Shigella flexneri 1 | Vibrio cholerae 1 | [2] 0.883 | P. vulgatus RND KO 1.01 | P. vulgatus WT 1.03 | [3] 1 | [4] 1

O=C(OCCOCCO)c1ccccc1Nc1cccc(C(F)(F)F)c1 [Etofenamate]
inactive: [1] 1.01 | Shigella flexneri 0.979 | Vibrio cholerae 0.977 | [2] 0.991 | P. vulgatus RND KO 0.832 | P. vulgatus WT 0.909 | [3] 1 | [4] 0.858

COc1c(N2C[C@@H]3CCCN[C@@H]3C2)c(F)cc2c(=O)c(C(=O)O)cn(C3CC3)c12 [Moxifloxacin]
active: [1] 0.00585 | Shigella flexneri 0.0275 | Vibrio cholerae 0.0211 | [2] 0.0337 | P. vulgatus RND KO 0.017 | P. vulgatus WT 0.0128 | [3] 0.0075 | [4] 0.00519

CN(C)CCOC(=O)C(c1ccccc1)C1(O)CCCC1 (stereo not drawn) [Cyclopentolate hydrochloride]
inactive: [1] 1.02 | Shigella flexneri 1.01 | Vibrio cholerae 1 | [2] 1.02 | P. vulgatus RND KO 0.98 | P. vulgatus WT 0.993 | [3] 0.999 | [4] 1

Cc1ccc2c(c1)c1c3n2CCNC3CCC1 (stereo not drawn) [Pirlindole mesylate]
inactive: [1] 0.988 | Shigella flexneri 0.999 | Vibrio cholerae 0.993 | [2] 0.964 | P. vulgatus RND KO 1.02 | P. vulgatus WT 1.03 | [3] 0.998 | [4] 0.992

CN(CCOc1ccc(CC2SC(=O)NC2=O)cc1)c1ccccn1 (stereo not drawn) [Rosiglitazone hydrochloride]
inactive: [1] 1.02 | Shigella flexneri 1.08 | Vibrio cholerae 1.01 | [2] 0.975 | P. vulgatus RND KO 1.06 | P. vulgatus WT 1.04 | [3] 1.02 | [4] 0.993

Clc1ccc(CSC(Cn2ccnc2)c2ccc(Cl)cc2Cl)cc1 (stereo not drawn) [Sulconazole nitrate]
inactive: [1] 1.04 | Shigella flexneri 1.06 | Vibrio cholerae 1.05 | [2] 1.02 | P. vulgatus RND KO 1.06 | P. vulgatus WT 1.08 | [3] 0.997 | [4] 0.911

CNC[C@H](O)[C@@H](O)[C@H](O)[C@H](O)CO [Meglumine]
inactive: [1] 1.02 | Shigella flexneri 1 | Vibrio cholerae 1.04 | [2] 0.984 | P. vulgatus RND KO 1.01 | P. vulgatus WT 1.04 | [3] 1.01 | [4] 1

CN1CCN(C(c2ccccc2)c2ccccc2)CC1 [Cyclizine hydrochloride]
inactive: [1] 0.987 | Shigella flexneri 1.01 | Vibrio cholerae 0.982 | [2] 0.995 | P. vulgatus RND KO 1.02 | P. vulgatus WT 1.04 | [3] 1.01 | [4] 0.998
